Data on six compounds can be found in PubChem BioAssay (NCI).

What all share (experiment): NCI-60 one-dose screen, 48 h (100 = growth as untreated, 0 = no growth, -100 = all killed)
In one assay the test system is HCT-15 colon. The following applies: 10 µM unless noted.
The test system of another assay is HT29 colon. The following applies: 10 µM unless noted.
For a further assay, the system named is SNB-75 CNS. The following applies: 10 µM unless noted.
A further assay concerns SNB-19 CNS. The following applies: 10 µM unless noted.
The next assay relates to U251 CNS. The following applies: 10 µM unless noted.
The next assay has as its system PC-3 prostate. The following applies: 10 µM unless noted.
The test system of another assay is SK-MEL-5 melanoma. The following applies: 10 µM unless noted.
For another assay, the system named is UACC-62 melanoma. The following applies: 10 µM unless noted.
A further assay relates to SK-MEL-28 melanoma. The following applies: 10 µM unless noted.
Another assay concerns SK-MEL-2 melanoma. The following applies: 10 µM unless noted.
In the next assay the test system is SN12C renal. The following applies: 10 µM unless noted.
The next assay has as its system UO-31 renal. The following applies: 10 µM unless noted.
In the next assay the test system is TK-10 renal. The following applies: 10 µM unless noted.
The next assay has as its system ACHN renal. The following applies: 10 µM unless noted.
The test system of another assay is CAKI-1 renal. The following applies: 10 µM unless noted.
For the next assay, the system named is CCRF-CEM leukemia. The following applies: 10 µM.
The test system of the next assay is MOLT-4 leukemia. The following applies: 10 µM unless noted.
In the next assay the test system is LOX IMVI melanoma. The following applies: 10 µM unless noted.
The subject of a further assay is A498 renal. The following applies: 10 µM unless noted.
The next assay deals with EKVX NSCLC. The following applies: 10 µM.

Values joined by “and” are separate entries in the source; they are usually repeats but may differ in a detail not shown here. Identical values can stand only once. This is part of a sample that, as a whole, favours compounds with a hit. Of some 83,000 tested, about 20% had one in any assay.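 Activity criterion: percent growth below 10, measured after cells in 96-well plates were exposed to a single compound concentration for 48 hours.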 Active and inactive are the calls of the source.

As to `CC(C)NCC(O)c1ccc(O)c(O)c1` (stereo not drawn), the growth with HCT-15 colon was 104% (inactive) and 106% (inactive) and 99.5% (inactive); in the assay on HT29 colon it was 100% (inactive) and 111% (inactive); in the assay with SNB-75 CNS, 75.3% (inactive) and 83.1% (inactive) and 82.2% (inactive); in the assay with SNB-19 CNS, 101% (inactive) and 89.5% (inactive) and 93.5% (inactive); with U251 CNS, 98.6% (inactive) and 118% (inactive) and 99.2% (inactive); in the assay with PC-3 prostate, 93.8% (inactive) and 95.8% (inactive). The growth in the assay on SK-MEL-5 melanoma was 94.6% (inactive) and 90.3% (inactive) and 120% (inactive); in the assay with UACC-62 melanoma, 101% (inactive) and 109% (inactive) and 98.5% (inactive); in the assay with SK-MEL-28 melanoma, 107% (inactive) and 116% (inactive) and 101% (inactive); with SK-MEL-2 melanoma, 110% (inactive) and 240% (inactive); in the assay with SN12C renal it was 76.5% (inactive) and 91.4% (inactive) and 92.8% (inactive); in the assay with UO-31 renal, 82.6% (inactive) and 106% (inactive) and 76.1% (inactive). Also, the growth in the assay on TK-10 renal was 92.5% (inactive) and 87.4% (inactive); in the assay with ACHN renal, 89.6% (inactive) and 104% (inactive); with CAKI-1 renal, 93.6% (inactive) and 83.6% (inactive); with CCRF-CEM leukemia, 90.8% (inactive) and 100% (inactive) and 103% (inactive); in the assay with MOLT-4 leukemia, 98.5% (inactive) and 95.2% (inactive) and 98.8% (inactive).

For the compound `O=C(O)/C=C\C(=O)Nc1cccc2ccccc12`, the growth is 102% (inactive) and 96.9% (inactive) in the assay with HCT-15 colon; 98.1% (inactive) and 110% (inactive) with HT29 colon; 70% (inactive) and 83% (inactive) in the assay with SNB-75 CNS; 104% (inactive) and 100% (inactive) in the assay with SNB-19 CNS; 94.2% (inactive) and 102% (inactive) in the assay with U251 CNS; 103% (inactive) and 93.6% (inactive) in the assay with PC-3 prostate. The growth in the assay on SK-MEL-5 melanoma is 95.3% (inactive) and 108% (inactive); with UACC-62 melanoma, 99.8% (inactive) and 79.8% (inactive); with LOX IMVI melanoma, 102% (inactive) and 104% (inactive); with SK-MEL-28 melanoma, 101% (inactive) and 116% (inactive); with SK-MEL-2 melanoma, 88.2% (inactive) and 130% (inactive); with SN12C renal, 97.6% (inactive) and 92.3% (inactive). Also, the growth in the assay on TK-10 renal is 107% (inactive) and 121% (inactive); in the assay with ACHN renal, 90.5% (inactive) and 99.2% (inactive); with CAKI-1 renal it was 89.4% (inactive) and 98.7% (inactive); with A498 renal it was 96.3% (inactive) and 115% (inactive); in the assay with CCRF-CEM leukemia it was 50.7% (inactive) and 101% (inactive); with MOLT-4 leukemia it was 77.2% (inactive) and 84.1% (inactive).

Take `O=c1n(CC2CO2)c(=O)n(CC2CO2)c(=O)n1CC1CO1` (stereo not drawn): the growth is 75.9% (inactive) with HCT-15 colon; 70.3% (inactive) with HT29 colon; 66.3% (inactive) in the assay on SNB-75 CNS; 83.9% (inactive) in the assay with SNB-19 CNS; 56.2% (inactive) in the assay with U251 CNS; 71.4% (inactive) with PC-3 prostate. The growth in the assay on SK-MEL-5 melanoma was 86.7% (inactive); in the assay with UACC-62 melanoma it was 66% (inactive); with LOX IMVI melanoma, 54.5% (inactive); with SK-MEL-28 melanoma it was 88.7% (inactive); in the assay on SN12C renal, 46.7% (inactive); in the assay with UO-31 renal, 38.2% (inactive). Further, the growth in the assay with TK-10 renal was 77.9% (inactive); in the assay with CAKI-1 renal, -7.84% (active); with A498 renal, 88.4% (inactive); in the assay on CCRF-CEM leukemia, 32.5% (inactive); in the assay with MOLT-4 leukemia, 19.2% (inactive).

As for `NC(Cc1c[nH]c2ccccc12)C(=O)O` (stereo not drawn), the growth with HCT-15 colon was 107% (inactive) and 104% (inactive); in the assay on HT29 colon it was 110% (inactive) and 97.4% (inactive); in the assay on SNB-75 CNS, 94.4% (inactive) and 79.6% (inactive); in the assay on SNB-19 CNS, 104% (inactive); with U251 CNS, 103% (inactive) and 97.4% (inactive); in the assay with PC-3 prostate, 91% (inactive) and 86.7% (inactive). For the same compound, the growth was 124% (inactive) and 101% (inactive) in the assay on SK-MEL-5 melanoma; 87.3% (inactive) and 92.5% (inactive) in the assay with UACC-62 melanoma; 96.1% (inactive) and 95.8% (inactive) with LOX IMVI melanoma; 132% (inactive) and 106% (inactive) in the assay with SK-MEL-28 melanoma; 110% (inactive) with SK-MEL-2 melanoma; 101% (inactive) in the assay on SN12C renal. In addition, the growth is 103% (inactive) and 98.8% (inactive) in the assay with TK-10 renal; 99.8% (inactive) and 100% (inactive) with ACHN renal; 85% (inactive) in the assay on CAKI-1 renal; 105% (inactive) and 102% (inactive) in the assay with CCRF-CEM leukemia; 3.12% (active) and 100% (inactive) with MOLT-4 leukemia.

In the case of `CN(C)c1ccc(/C=C\C(=O)c2ccccc2)cc1`, the growth was 83.3% (inactive) and 66.5% (inactive) and 72% (inactive) with HCT-15 colon; 53.6% (inactive) and 58.5% (inactive) and 57.6% (inactive) in the assay on HT29 colon; 70.1% (inactive) and 100% (inactive) and 93.4% (inactive) in the assay with SNB-75 CNS; 98.7% (inactive) and 92.3% (inactive) and 61.6% (inactive) with SNB-19 CNS; 82.2% (inactive) and 80.6% (inactive) in the assay on U251 CNS; 88.3% (inactive) and 94.4% (inactive) and 76% (inactive) with PC-3 prostate. For the same compound, the growth was 95.2% (inactive) and 89.4% (inactive) and 89.1% (inactive) in the assay with SK-MEL-5 melanoma; 88.4% (inactive) and 91.1% (inactive) and 84.9% (inactive) in the assay on UACC-62 melanoma; 93% (inactive) and 103% (inactive) and 89.8% (inactive) with SK-MEL-28 melanoma; 93.3% (inactive) and 91.9% (inactive) and 72.1% (inactive) in the assay on SK-MEL-2 melanoma; 105% (inactive) with EKVX NSCLC; 95.6% (inactive) and 98.8% (inactive) and 95% (inactive) in the assay on SN12C renal. For the same compound, the growth in the assay with TK-10 renal is 76.6% (inactive) and 79% (inactive) and 70.5% (inactive); with CAKI-1 renal it was 86.9% (inactive) and 93.8% (inactive); in the assay with A498 renal, 91.8% (inactive) and 71.8% (inactive) and 102% (inactive); in the assay on CCRF-CEM leukemia it was 70.4% (inactive) and 65% (inactive) and 74% (inactive); in the assay on MOLT-4 leukemia, 74.5% (inactive) and 85.3% (inactive) and 72.2% (inactive).

For `CCCCOC(=O)/C=C\C(=O)NC(N)=O`, the growth was 90.8% (inactive) with HCT-15 colon; 97% (inactive) in the assay on HT29 colon; 95.9% (inactive) in the assay with SNB-75 CNS; 91.4% (inactive) in the assay on SNB-19 CNS; 96.4% (inactive) with U251 CNS; 83% (inactive) in the assay with PC-3 prostate. Further, the growth is 99.8% (inactive) in the assay on SK-MEL-5 melanoma; 79.1% (inactive) with UACC-62 melanoma; 97.6% (inactive) in the assay with SK-MEL-28 melanoma; 111% (inactive) in the assay on SK-MEL-2 melanoma; 95% (inactive) in the assay with EKVX NSCLC; 87.2% (inactive) in the assay on SN12C renal. For the same compound, the growth in the assay on UO-31 renal was 31% (inactive); with TK-10 renal, 119% (inactive); in the assay on CAKI-1 renal, -58% (active); in the assay with CCRF-CEM leukemia, 75.2% (inactive); in the assay with MOLT-4 leukemia, 65.4% (inactive).
